The subject of this test is HL-60(TB) leukemia. The test is described as follows: NCI-60 one-dose screen, 48 h (100 = growth as untreated, 0 = no growth, -100 = all killed). As to conditions: 10 µM unless noted.

This is part of a sample that, as a whole, favours compounds with a hit. Of some 83,000 tested, about 20% had one in any assay.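 Cells were grown in 96-well plates and exposed to the test compound at a single concentration for 48 hours; results are reported as percent growth, with values below 10 considered active.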 Values without a mark were called inactive. Active and inactive are the calls of the source.

On to `COc1ccc(C2Nc3ccccc3-n3cccc32)cc1` (stereo not drawn), for which the growth was 113%. On to `CCN(CC)C(=S)SSC(=S)N(CC)CC`, for which the growth is 73.7%.

With `CCOc1cc2ncc(C#N)c(Nc3ccc(OCc4ccccn4)c(Cl)c3)c2cc1NC(=O)/C=C/CN(C)C`, the growth is 2.7% (active). Turning to `Cc1ccc(S(=O)(=O)NCCNc2cc(-c3cn(C(C)(C)C)nc3-c3cccc(O)c3)ccn2)cc1`, the growth is 65.8%.

With `Cn1c2ccccc2c2ccccc21`, the growth was 95.9%. With `CN(C)c1ccc(/C=C(\C#N)c2nc3ccccc3c(=O)[nH]2)cc1`, the growth was 108%. On to `CCNCCNc1cc(C2CCCCC2)c(C#N)c2nc3ccccc3n12`, for which the growth was -62.4% (active). As to `CC1=NN(c2ccccc2)C(=O)/C1=C\N1CC(=O)NC1=S`, the growth was 103%. For `Cc1ccc(-c2nc(/C=N/Nc3cc(C)nc4ccc(Br)cc34)c(C)o2)cc1` the value was -37.4% (active); for `CC1(C)CC[C@]23CC[C@]4(C)[C@H](CC[C@@H]5[C@@]6(C)C/C(=C/c7ccncc7)C(=O)C(C)(C)[C@@H]6CC[C@]54C)[C@H]2[C@H]1OC3`, 61%.

For the compound `CC(=O)NNC(=O)c1sc(NC(C)=O)nc1C`, the growth was 101%. Take `O=C1NC(=O)C(CSc2ccccc2)(c2ccccc2)N1` (stereo not drawn): the growth is 99.9%. As for `c1ccc(Cn2cnc3ccc(-c4nc(-c5ccc6c(c5)ncn6C5CCCCC5)cn5ccnc45)cc32)cc1`, the growth is -20.8% (active). For `CC(C)[C@@H]1CC[C@]2(CO2)[C@@H]2C(=O)OCC(C(=O)O)=C[C@H]21` the value was -12.4% (active).

In the case of `O=C(NN1C(=O)CSC1c1cccc([N+](=O)[O-])c1)c1ccc(NC(=O)c2ccccn2)cc1` (stereo not drawn), the growth was 67.6%. On to `CCCCCN1CCN(C(CC(=O)c2ccccc2)C(=O)c2ccccc2)CC1` (stereo not drawn), for which the growth was 60.4%. Take `CC1(c2ccccc2Cl)NC(=O)NC1=O` (stereo not drawn): the growth is 87.8%. As for `COc1ccc2c(c1)c(CC(=O)NCCOCCOCC(=O)Nc1ccc(OC)c(C(N)=O)c1O)c(C)n2C(=O)c1ccc(Cl)cc1`, the growth is 107%. Regarding `O=C(CC(=O)Nc1cccc(C(=O)O)c1)Nc1cccc(C(=O)O)c1`, the growth was 113%.

Consider `C=C(c1ccc(OC)c(/C=C/C(=O)c2ccc3c(c2)OCO3)c1)c1cc(OC)c(OC)c(OC)c1`, for which the growth was 10.3%. For `COc1ccc(/C=N/NC(=O)Cn2nnc3ccccc32)cc1`, the growth was 105%. For `Cc1c2ncccc2nc2[nH]c3ccc(OCCN(C)C)cc3c12`, the growth is 15.9%. In the case of `CCOC(=O)c1c(C)nc2c(c1N)CC(=O)N2CCc1ccccc1`, the growth is -3.38% (active).

The values above are taken from PubChem BioAssay (NCI).
